The list is not random: actives were taken first. Their share in the collection is about 2.4%.
D2 PAM-1 – HTS Assay for Positive Allosteric Modulators of the Human D2 Dopamine Receptor: Primary Screen for Potentiators | 340,000 tested, 0.34% active | potentiation, % at 10 µM | HEK293 T-REx D2, calcium flux, EC20 dopamine potentiation | AID 485347, 2010;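 active = potentiation over 3 SD above the plate norm, cut at about 30% in these data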
Target sequence (P14416 whole entry, looked up): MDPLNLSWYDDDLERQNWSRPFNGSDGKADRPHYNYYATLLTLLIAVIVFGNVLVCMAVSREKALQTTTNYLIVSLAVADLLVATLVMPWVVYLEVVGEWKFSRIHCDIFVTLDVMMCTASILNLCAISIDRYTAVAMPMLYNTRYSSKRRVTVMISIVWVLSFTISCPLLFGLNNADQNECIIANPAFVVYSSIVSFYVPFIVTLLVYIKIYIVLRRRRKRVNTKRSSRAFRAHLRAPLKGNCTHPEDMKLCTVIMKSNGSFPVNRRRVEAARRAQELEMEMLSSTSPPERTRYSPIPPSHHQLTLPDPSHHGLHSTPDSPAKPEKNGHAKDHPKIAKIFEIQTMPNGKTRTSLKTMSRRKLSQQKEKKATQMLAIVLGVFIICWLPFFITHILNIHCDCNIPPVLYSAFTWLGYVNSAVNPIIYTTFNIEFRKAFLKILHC
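Tetracycline-induced Hek293 Trex D2 cells, force-coupled to calcium, loaded with no-wash calcium dye. Compound added with 180 s kinetic read for agonism, then EC20 dopamine and a further 180 s read for potentiation.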
D2 antagonist – HTS Assay for Allosteric Antagonists of the Human D2 Dopamine Receptor: Primary Screen for Antagonists; D(2) dopamine receptor (Homo sapiens), P14416; 340,000 tested, 2% active; HEK293 TREx D2 cells, calcium flux, dopamine EC80; inhibition, % at 10 µM; in the data active = inhibition above about 30%; inactive = below that, where a call was filed
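In this primary screen, negative modulation is detected by tracking calcium flux after an EC80 dopamine challenge in inducible HEK293 T-REx D2 cells preexposed to test compound for 180 s.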
D2 ag-1 – Beta-Arrestin HTS for Positive Allosteric Modulators of the Human D2 Dopamine Receptor: Agonists; D(2) dopamine receptor (Homo sapiens), P14416; DiscoveRx PathHunter D2 beta-arrestin, luminescence, 90 min; 100% = 57 uM dopamine signal; activation, % (concentration not given with the values); 360,000 tested, 0.084% active; AID 624465, 2012; in the data active = activation above about 40%
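DiscoveRx PathHunter D2 beta-arrestin cells (2,100/well) attached overnight, then compound-stimulated 90 min at 37 C in HBSS/10 mM HEPES/0.1% Tween-20 buffer; beta-galactosidase complementation read by luminescence after 1 h at ambient temperature. Dopamine 57 uM final (EC100) as control.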
D2 ag-2 – HTS Assay for Allosteric Agonists of the Human D2 Dopamine Receptor: Primary Screen for Agonists. 340,000 tested, 0.53% active. D(2) dopamine receptor (Homo sapiens), P14416. HEK293 T-REx D2 cells, calcium flux agonist mode. activation, % at 2 µM;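 active = activation over 3 SD above normal in the single-dose calcium agonist read, cut at about 30% in these data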
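HEK293 Trex D2 cells, tetracycline-induced, o/n 30 C 5% CO2; no-wash Ca dye, RT 30–90 min; 10-cycle baseline, 23 nl cpd added, kinetic Ca read 180 s; agonist hits = positive Ca response.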
D2 PAM-2 – Beta-Arrestin HTS for Positive Allosteric Modulators of the Human D2 Dopamine Receptor: Potentiators; D(2) dopamine receptor (Homo sapiens), P14416; DiscoveRx D2 beta-arrestin cells, luminescence, 90 min; 100% = 57 uM dopamine signal; AID 624464, 2012; potentiation, % (no concentration beside the values); 360,000 tested, 0.23% active; in the data active = potentiation above about 50%
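PathHunter beta-arrestin assay in DiscoveRx D2 cells. Compounds were added with an EC20 of dopamine (50 nM final) for 90 min at 37 deg C. Luminescence was read 1 h after detection reagent, with 57 uM dopamine as the EC100 control.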
Hits are given with their value; - = inactive; ? = inconclusive; . = no result shown.

SMILES | D2 PAM-1 | D2 antagonist | D2 ag-1 | D2 ag-2 | D2 PAM-2
COc1ccc(/C=C/C(=O)NC(=S)NNC(=O)c2c(-c3ccccc3)noc2C)cc1 | - | - | - | - | -
Cc1ccc(C)c(N2CCN(C3(c4ccccc4)C(=O)c4ccccc4C3=O)CC2)c1 | - | . | . | - | .
C[C@@H]1CCCCCCCCC(=O)OCCN(C(=O)OC(C)(C)C)[C@H](C)CCCCCCCCC(=O)OCCN1C(=O)OC(C)(C)C | . | . | - | . | -
Cc1ccc(NC(=O)Nc2c(C)n(C)n(-c3ccccc3)c2=O)c(Cl)c1 | - | . | . | - | .
OCCCN1CCN(CCOc2ccccc2-c2ccccc2)CC1 | - | 67 | - | - | -
CCOc1cc(C(=O)O/N=C(\N)c2ccccn2)cc(OCC)c1OCC | - | - | ? | - | 72
Cc1csc(NC(=O)C2(C)CCN2C(=O)C(C)C)c1C#N (configuration not stated) | . | . | - | . | -
COc1cccc(/C=C/c2onc(C)c2S(=O)(=O)N2CCC(C(=O)N3CCCCC3)CC2)c1 | . | . | . | - | .
Cc1c(O)ccc(NC(=O)/C=C/c2ccccc2)c1C | - | 35.0 | - | - | -
COc1ccc(-n2c(CN3CCN(c4ccccc4)CC3)nc3ccc([N+](=O)[O-])cc3c2=O)c(OC)c1 | - | - | - | - | -
O=C(CN1C(=O)NC2(CCCCCC2)C1=O)Nc1ccc(Br)cc1Br | - | 37 | - | - | -
CC(C)(C)c1nn(-c2ccccc2)c2[nH]c(=O)c(C=O)cc12 | - | 38.8 | - | - | -
N#CC1=C(N)Nc2ncnn2C1c1ccccc1 (configuration not stated) | - | - | . | - | .
CCOC(=O)C(CC)Sc1ncnc2c1c(-c1ccccc1)cn2-c1ccc(OC)cc1 (configuration not stated) | . | . | . | - | .
CCCn1c(C2CCCN2c2nc(C)cs2)nc2cc(Cl)c(Cl)cc21 (configuration not stated) | - | - | - | - | -
CCOC(=O)c1c(NC(=O)COC(=O)c2ccc(O)cc2)sc(C(=O)N(C)C)c1C | 36.4 | - | - | - | -
O=C1CCC(O)CCN1CCSc1ccccc1 (configuration not stated) | - | - | - | - | -
CCOC(=O)C1(CCOC)CCN(Cc2nc(-c3cccs3)oc2C)CC1 | - | 31 | - | - | -
Cc1sc2nc(C3CC3)nc(SCC(=O)N3CCCc4ccccc43)c2c1C | - | - | . | - | .
COc1ccccc1C1C(C(C)=O)=C(C)N=c2s/c(=C\c3cc(OC)c(OC)c(OC)c3)c(=O)n21 (configuration not stated) | 31.7 | - | - | - | -
CCCSC1=C(C#N)C(c2ccc(OC)cc2)C2=C(CC(C)(C)CC2=O)N1 (configuration not stated) | - | 42 | - | - | -
COC(=O)c1ccc(NC(=O)CN2CCC(NC(=O)c3ccccc3F)CC2)cc1 | . | . | - | . | -
CCC(=O)Nc1cccc(NC(=O)CSc2nnc(C3CC3)n2C)c1 | - | 30.9 | - | - | -
c1ccc(Cn2nnc3c(N4CCc5ccccc54)ncnc32)cc1 | 36 | - | - | - | -
C[C@@H]1CN([C@@H](C)CO)C(=O)c2cc(NC(=O)CCN3CCOCC3)ccc2O[C@@H]1CN(C)C(=O)Nc1ccccc1 | . | . | - | . | -
SMILES | D2 PAM-1 | D2 antagonist | D2 ag-1 | D2 ag-2 | D2 PAM-2
O=C(COC(=O)c1cccs1)Nc1cccc(S(=O)(=O)N2CCOCC2)c1 | - | 36.4 | - | - | -
O=C(CSc1nc2c(cnn2-c2ccc(F)cc2)c(=O)[nH]1)Nc1ccc(Br)cc1 | - | . | . | . | .
Cc1sc2ncnc(NCC(c3ccco3)N3CCCC3)c2c1C (configuration not stated) | - | 32 | - | - | -
COc1ccc(C)cc1NC(=O)c1cn(C)c(=O)c2cc(OC)c(OC)cc12 | - | . | . | - | .
CCOC(=O)C(Cc1cc(C(C)=O)ccc1OC(C)C)C(=O)OCC | - | 54 | - | - | -
CCCSCCCNC(=O)C1CCN(C(=O)c2cc3sccc3n2C)CC1 | - | . | . | - | .
O=C(O)Cc1cn(-c2ccccc2)nc1-c1ccc(Cl)cc1 | 31 | - | - | - | -
CC(=O)N1CCN(c2ccc(NCc3ccc(C)cc3)cc2)CC1 | - | - | - | - | -
COC(=O)c1ccccc1NC(=O)CN1CCN(C23CC4CC(CC(C4)C2)C3)CC1 | - | 72 | - | - | -
N#Cc1ccc(NC(=O)COC(=O)CSc2nnc(-c3ccc(Cl)cc3)o2)cc1 | - | 31.3 | - | - | -
Nc1ccc2oc(CCc3ccccc3)nc2c1 | - | 37.9 | - | - | ?
COc1cc(NC(=O)c2cc3cc4ccc(OC)c(Cl)c4nc3s2)cc(OC)c1 | - | . | . | - | .
Cc1ccc(-n2c(=O)c3sc4ccccc4c3n(CC(=O)NC3CCCC3)c2=O)cc1C | - | . | . | - | .
Cn1cccc1CNC(=O)Nc1ccc(Cl)cc1 | - | 31 | - | - | -
O=C(Cn1c(=O)[nH]c2ccccc2c1=O)N1CCN(Cc2ccc3c(c2)OCO3)CC1 | - | - | - | - | -
CCn1cc(-c2nnnn2-c2ccc(Cl)cc2)c(=O)c2ccccc21 | 38 | - | - | - | -
CCn1c(=N)c(C(=O)NC2CCCCC2)cc2c(=O)n3cc(C)ccc3nc21 | - | . | . | - | .
Cc1ccc(C(=O)NCCc2csc(C)n2)cc1 | - | 43 | - | - | -
Cc1ncc([N+](=O)[O-])n1Cc1ccccc1F | - | 31.5 | - | - | -
N#Cc1c(F)cccc1N1CCN(Cc2ccc3c(c2)OCO3)CC1 | - | 85 | - | - | -
CC1=C(C(=O)Nc2ccccc2C)C(c2sccc2C)n2ncnc2N1 (configuration not stated) | - | . | . | - | .
COc1ccccc1-c1cc(C(=O)N/N=C/c2ccoc2)c2ccccc2n1 | - | 79 | - | - | -
Cc1ccc2nc(-c3cccnc3SCC(=O)N3c4ccccc4CC3C)[nH]c2c1 (configuration not stated) | - | - | - | - | -
Cc1ccc(OCC(O)Cn2c3ccccc3c3ccccc32)cc1 (configuration not stated) | - | - | - | - | -
Cc1cc(C)c(C)c(OCc2nc(-c3cccnc3)no2)c1 | 33 | - | - | - | -

Source: PubChem BioAssay (National Center for Advancing Translational Sciences (NCATS))
